In PubChem BioAssay (NCI) one finds growth inhibition data, which are given here for 14 compounds.

Structures are written as SMILES. About 79,000 compounds went through this panel and 15% of them were active in at least one assay; those are over-represented in the sample as a whole. Values without a mark were called inactive. Activity calls are given as the source filed them. Cut-off read from the data, not from the text of the source: active = growth inhibition above about 70%; inactive = the rest.

The experiment in a line: NCI Yeast Anticancer Drug Screen. Data for the rad50 strain (AID 155).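 Note: 0% = growth of vehicle-only cultures of the same strain.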 Conditions: S. cerevisiae rad50 strain growth inhibition, stronger effect = higher value. How it is done: Growth inhibition of yeast strains with defined genetic alterations is measured as a screen for potential anti-cancer activity. Selected strains with alterations in DNA damage repair or cell cycle control were exposed to compounds and growth inhibition was measured relative to vehicle treated controls. The strain used in this assay is rad50

Setting [1] is: at 5.0 µM (retest, dose inferred, filed as 0.5).
Where [2] appears, read: at 50.0 µM (retest, dose inferred, filed as 5.0).

Regarding `C(CCCCCN1CCCCC1)CCCCN1CCCCC1`, the growth inhibition under setting [1] is -14%, the growth inhibition under setting [2] was -9% and the growth inhibition (at 50.0 µM) was -2.7%.
`CCOC(CCl)Oc1c(C(C)C)cc(C(C)C)c(Cl)c1C` (configuration not stated): the growth inhibition is, setting by setting: under setting [1], 0%; under setting [2], 20%; (at 50.0 µM) 97.5% (active).
`CC(C)(c1cc(Br)c(O)c(Br)c1)c1cc(Br)c(O)c(Br)c1`: the growth inhibition runs as follows: under setting [1], 76% (active); under setting [2], 97% (active); (at 50.0 µM) 87.2% (active).
Turning to `CN(NC(=O)/C(=C/c1ccc2c(c1)OCO2)NC(=O)c1ccccc1)c1ccnc2cc(Cl)ccc12`, the growth inhibition by setting is: under setting [1], -7%; under setting [2], -10%; (at 50.0 µM) 89.7% (active).
On to `CC(=O)Oc1ccc(-c2ccc(Br)cc2)cc1`, for which the growth inhibition is, setting by setting: under setting [1], -1%; under setting [2], 92% (active); (at 50.0 µM) 89.2% (active).
Consider `O=C1C=CC(=O)c2c(O)c(N3CCC[C@@H]3CO)c(Cl)c(O)c21`, for which the growth inhibition under setting [1] was 20%, the growth inhibition under setting [2] is 65% and the growth inhibition (at 50.0 µM) is 30.1%.
For `CN(C)C(=S)/N=c1\ss/c(=N\C(=S)N(C)C)n1-c1ccc(Cl)cc1`, in that order: 9%, 9% and 94.2% (active).
For `CCNc1ncnc2c1ncn2Cc1ccco1`, in that order: -4%, 0% and -1.1%.
`COc1ccc(CCCCI)cc1`: the growth inhibition reads like this: under setting [1], -4%; under setting [2], 95% (active); (at 50.0 µM) 94.6% (active).
The corresponding values for `N#CC(C(=O)CCCC(=O)Nc1cccc([N+](=O)[O-])c1)c1cccc2ccccc12` (configuration not stated) are 8%, 10% and 32.5%.
Take `CCCn1c2ccccc2c2ccc3c(c21)C(=O)C=CC3=O`: the growth inhibition under setting [1] is 31%, the growth inhibition under setting [2] is 69% and the growth inhibition (at 50.0 µM) was 67.8%.
The corresponding values for `CCOC(=O)CN1CCC(C(=O)CC2(O)C3(Cl)C4(Cl)C5(Cl)C(Cl)(Cl)C6(Cl)C4(Cl)C2(Cl)C6(Cl)C53Cl)CC1` (configuration not stated) are 30%, 98% (active) and 98.8% (active).
For `O=C(OCCCC(C(=O)c1ccccc1)=P(c1ccccc1)(c1ccccc1)c1ccccc1)c1ccccc1`, in that order: 35%, 99% (active) and 84.8% (active).
For `Cc1ccc(Cc2n[nH]c(=O)[nH]2)cc1`, in that order: 32%, 35% and -28.9%.
